Reference: PubChem BioAssay (NCI)
About 83,000 compounds went through this panel and 20% of them were active in at least one assay; those are over-represented in the sample as a whole.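 Negative percent growth values reflect cell death: -40 means 40% of the cells present at the start died, and -100 means all died.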 The source made the active and inactive calls. How the source made its calls: active means growth percent below 10; inactive means the rest.

What was measured:
Test in all cases: NCI-60 one-dose screen, 48 h (100 = growth as untreated, 0 = no growth, -100 = all killed)
Settings in all cases: 10 µM unless noted
MOLT-4 leukemia = test system: MOLT-4 leukemia
SR leukemia = test system: SR leukemia
RPMI-8226 leukemia = test system: RPMI-8226 leukemia
OVCAR-8 ovarian = test system: OVCAR-8 ovarian
OVCAR-5 ovarian = test system: OVCAR-5 ovarian
OVCAR-4 ovarian = test system: OVCAR-4 ovarian
SK-OV-3 ovarian = test system: SK-OV-3 ovarian
IGROV1 ovarian = test system: IGROV1 ovarian
OVCAR-3 ovarian = test system: OVCAR-3 ovarian
HS 578T breast = test system: HS 578T breast

Measured: growth

CC[C@H](C)[C@H](NC(=O)c1ccccn1)C(=O)N(C)[C@H](C[C@@H](OC(C)=O)c1nc(C(=O)N[C@@H](Cc2ccccc2)C[C@H](C)C(=O)OC)cs1)C(C)C
inactive: MOLT-4 leukemia 19.5% | RPMI-8226 leukemia 19.9% | OVCAR-8 ovarian 22.6% | OVCAR-5 ovarian 49.6% | OVCAR-4 ovarian 47.8% | SK-OV-3 ovarian 41.2% | IGROV1 ovarian 28.4%
active: SR leukemia 4.97% | OVCAR-3 ovarian -22.5% | HS 578T breast -1.12%

O=C(O)C1C(C(=O)O)C2(Cl)C(Cl)=C(Cl)C1(Cl)C2(Cl)Cl.[Hg] (stereo not given)
inactive: MOLT-4 leukemia 72.6% | SR leukemia 60.6% | RPMI-8226 leukemia 84% | OVCAR-8 ovarian 106% | OVCAR-5 ovarian 106% | OVCAR-4 ovarian 108% | SK-OV-3 ovarian 120% | IGROV1 ovarian 74.8% | OVCAR-3 ovarian 39.8% | HS 578T breast 102%

CCCCN1CCCC[C@@H]1C(=O)N[C@H](C(=O)N(C)[C@H](C[C@@H](OC(C)=O)c1nc(C(=O)NC2CCC(C(=O)OC)CC2)cs1)C(C)C)C(C)C (stereo not given in full)
active: OVCAR-3 ovarian -29.5%
inactive: MOLT-4 leukemia 19.2% | SR leukemia 20.4% | RPMI-8226 leukemia 16.8% | OVCAR-8 ovarian 24.6% | OVCAR-5 ovarian 57% | OVCAR-4 ovarian 52.2% | SK-OV-3 ovarian 23.9% | IGROV1 ovarian 39.5% | HS 578T breast 14.5%

CC(C)CCC1(CCCl)C(=O)NC(=O)NC1=O
inactive: MOLT-4 leukemia 112% | SR leukemia 102% | RPMI-8226 leukemia 103% | OVCAR-8 ovarian 101% | OVCAR-5 ovarian 101% | OVCAR-4 ovarian 99.4% | SK-OV-3 ovarian 102% | IGROV1 ovarian 108% | OVCAR-3 ovarian 116% | HS 578T breast 106%

CCCOC(=O)N[C@H]1CCc2c(Br)c(OC)c(OC)c(OC)c2-c2ccc(SC)c(=O)cc21
inactive: MOLT-4 leukemia 10.7% | OVCAR-8 ovarian 13.4% | OVCAR-5 ovarian 36.7% | OVCAR-4 ovarian 32.6% | SK-OV-3 ovarian 40.8% | IGROV1 ovarian 10.9%
active: SR leukemia 3.3% | RPMI-8226 leukemia -9.16% | OVCAR-3 ovarian -16.8% | HS 578T breast 1.06%

COC(=O)[C@@H](C)C[C@H](Cc1ccccc1)NC(=O)c1nc([C@@H](C[C@H](C(C)C)N(C)C(=O)[C@@H](NC(=O)[C@H]2CCCN2C)C(C)C)OC(C)=O)sc1C
active: SR leukemia 5.28% | SK-OV-3 ovarian 1.93% | OVCAR-3 ovarian -9.82%
inactive: MOLT-4 leukemia 15.3% | RPMI-8226 leukemia 20.6% | OVCAR-8 ovarian 14.5% | OVCAR-5 ovarian 30.7% | OVCAR-4 ovarian 49.9% | IGROV1 ovarian 27.4% | HS 578T breast 18.8%

CCOc1ccccc1C(=O)OCC(Cl)(Cl)Cl
inactive: MOLT-4 leukemia 105% | SR leukemia 93.9% | RPMI-8226 leukemia 107% | OVCAR-8 ovarian 102% | OVCAR-5 ovarian 109% | OVCAR-4 ovarian 111% | SK-OV-3 ovarian 106% | IGROV1 ovarian 106% | OVCAR-3 ovarian 109% | HS 578T breast 97.9%

COc1cc2c(cc1OCCCCCn1c(-c3ccco3)nc3ccccc31)N=C[C@@H]1CCCN1C2=O
inactive: RPMI-8226 leukemia 28% | OVCAR-8 ovarian 18.6% | OVCAR-4 ovarian 11.2% | SK-OV-3 ovarian 42.3% | OVCAR-3 ovarian 12.9% | HS 578T breast 14.7%
active: MOLT-4 leukemia 6.41% | SR leukemia 0.702% | OVCAR-5 ovarian 7.02% | IGROV1 ovarian -59.8%

ClCCN(CCCl)c1ccc(OCc2ccccc2)cc1
inactive: MOLT-4 leukemia 11.7% | RPMI-8226 leukemia 64.8% | OVCAR-8 ovarian 55.8% | OVCAR-5 ovarian 89% | OVCAR-4 ovarian 78.7% | SK-OV-3 ovarian 65.2% | IGROV1 ovarian 76.7% | OVCAR-3 ovarian 78% | HS 578T breast 96.6%
active: SR leukemia -8.12%

CCCC(=O)O[C@@H]1C[C@H]2C[C@@H](O[C@@H]3O[C@@H](C)[C@@H](O)[C@@H](O)[C@H]3OC)C[C@@H](C[C@@H](C)/C=C/C=C\C[C@@H]3O[C@@H](C[C@@H]3C)[C@@H](O)C[C@H]3C[C@@]1(O)C(=O)O3)O2
inactive: MOLT-4 leukemia 37.5% | SR leukemia 85.9% | RPMI-8226 leukemia 27.3% | OVCAR-8 ovarian 41.1% | OVCAR-5 ovarian 74.5% | OVCAR-4 ovarian 25.4% | SK-OV-3 ovarian 52.4% | IGROV1 ovarian 70.1% | OVCAR-3 ovarian 59.8% | HS 578T breast 96.7%

COc1ccc([As]=[As]c2ccc(OC)c(NCS(=O)(=O)O)c2)cc1NCS(=O)(=O)O (stereo not given)
active: MOLT-4 leukemia -0.189% | SR leukemia -1.51% | RPMI-8226 leukemia -13% | IGROV1 ovarian 5.53% | OVCAR-3 ovarian 9.01% | HS 578T breast 6.44%
inactive: OVCAR-8 ovarian 44% | OVCAR-5 ovarian 63.8% | OVCAR-4 ovarian 14.9% | SK-OV-3 ovarian 91.6%

CCn1c2ccccc2c2cc(C(=O)c3ccc(C)c4ccccc34)ccc21
inactive: RPMI-8226 leukemia 12.2% | OVCAR-8 ovarian 22.8% | OVCAR-5 ovarian 28.6% | OVCAR-4 ovarian 48.5% | SK-OV-3 ovarian 25.4% | IGROV1 ovarian 21.4% | HS 578T breast 30.1%
active: MOLT-4 leukemia 7.66% | SR leukemia 2.83% | OVCAR-3 ovarian 7.68%

Nc1nnnc2nc[nH]c12
inactive: OVCAR-8 ovarian 11.5% | OVCAR-4 ovarian 27.4% | OVCAR-3 ovarian 27.6%
active: MOLT-4 leukemia 8.9% | SR leukemia 5.26% | RPMI-8226 leukemia -11.4% | OVCAR-5 ovarian -3.28% | SK-OV-3 ovarian -1.85% | IGROV1 ovarian 8.3% | HS 578T breast 8.71%

CCC(O)(CN)c1ccccc1 (stereo not given)
inactive: MOLT-4 leukemia 105% | SR leukemia 100% | RPMI-8226 leukemia 102% | OVCAR-8 ovarian 97% | OVCAR-5 ovarian 105% | OVCAR-4 ovarian 111% | SK-OV-3 ovarian 98.4% | IGROV1 ovarian 97.9% | OVCAR-3 ovarian 114% | HS 578T breast 102%

COC(=O)[C@H](Cc1ccccc1)NNC(=O)c1csc([C@@H](C[C@H](C(C)C)N(C)C(=O)[C@@H](NC(=O)[C@H]2CCCCN2C)C2CC2)OC(C)=O)n1
inactive: OVCAR-8 ovarian 24.1% | OVCAR-5 ovarian 32.5% | OVCAR-4 ovarian 41.3% | SK-OV-3 ovarian 19.8% | IGROV1 ovarian 27.4%
active: MOLT-4 leukemia 7.86% | SR leukemia 5.77% | RPMI-8226 leukemia 7.38% | OVCAR-3 ovarian 4.06% | HS 578T breast 9.52%

c1ccc(CSC(c2ccccc2)c2ccccc2)cc1
inactive: MOLT-4 leukemia 115% | SR leukemia 141% | RPMI-8226 leukemia 94.2% | OVCAR-8 ovarian 109% | OVCAR-5 ovarian 104% | OVCAR-4 ovarian 120% | SK-OV-3 ovarian 123% | IGROV1 ovarian 107% | OVCAR-3 ovarian 119% | HS 578T breast 112%

O=[N+]([O-])CC(c1ccccc1Cl)c1c(-c2ccccc2)[nH]c2ccccc12 (stereo not given)
active: OVCAR-3 ovarian 9.26%
inactive: MOLT-4 leukemia 30.3% | SR leukemia 18.9% | RPMI-8226 leukemia 45.2% | OVCAR-8 ovarian 40.4% | OVCAR-5 ovarian 69.1% | OVCAR-4 ovarian 66.4% | SK-OV-3 ovarian 44.1% | IGROV1 ovarian 33.8% | HS 578T breast 41.2%

Cc1c(NS(=O)(=O)c2ccccc2)ccc([N+](=O)[O-])c1Cl
inactive: MOLT-4 leukemia 73.6% | SR leukemia 73.8% | RPMI-8226 leukemia 42.4% | OVCAR-8 ovarian 74.6% | OVCAR-5 ovarian 89.1% | OVCAR-4 ovarian 47.3% | SK-OV-3 ovarian 71.3% | IGROV1 ovarian 72.5% | OVCAR-3 ovarian 42.2% | HS 578T breast 64.4%

Fc1cccc(NCOOC2(OOCNc3cccc(F)c3)CCCCC2)c1
inactive: MOLT-4 leukemia 97.6% | SR leukemia 31.5% | RPMI-8226 leukemia 99.6% | OVCAR-8 ovarian 96.8% | OVCAR-5 ovarian 96.2% | OVCAR-4 ovarian 98.5% | SK-OV-3 ovarian 103% | IGROV1 ovarian 40.1% | OVCAR-3 ovarian 99.3% | HS 578T breast 104%

COc1ccc(S(=O)(=O)Nc2c(/C=C\c3cc(OC)c(OC)c(OC)c3)ccc(OC)c2O)cc1OC
active: SK-OV-3 ovarian 9.89% | OVCAR-3 ovarian -20.9%
inactive: MOLT-4 leukemia 16.8% | SR leukemia 15.9% | RPMI-8226 leukemia 25.4% | OVCAR-8 ovarian 20.3% | OVCAR-5 ovarian 33.7% | OVCAR-4 ovarian 43% | IGROV1 ovarian 23.9% | HS 578T breast 16.3%

O=C1C2CCC1C(N1CCCC1)CC2 (stereo not given)
inactive: MOLT-4 leukemia 98% | SR leukemia 100% | RPMI-8226 leukemia 98.7% | OVCAR-8 ovarian 96.3% | OVCAR-5 ovarian 101% | OVCAR-4 ovarian 106% | SK-OV-3 ovarian 106% | IGROV1 ovarian 96% | OVCAR-3 ovarian 106% | HS 578T breast 102%

CC(=O)O[C@H](C[C@H](C(C)C)N(C)C(=O)[C@@H](NC(=O)[C@H]1CCCCN1C)C(C)C)c1nc(C(=O)N[C@@H](Cc2ccccc2)C[C@H](C)C(=O)O)c(CCOCc2ccccc2)s1
active: SR leukemia 9.77% | RPMI-8226 leukemia -3.42% | OVCAR-3 ovarian -6.07%
inactive: MOLT-4 leukemia 11% | OVCAR-8 ovarian 10.8% | OVCAR-5 ovarian 35.7% | OVCAR-4 ovarian 37% | SK-OV-3 ovarian 44.6% | IGROV1 ovarian 10.7% | HS 578T breast 11.4%

O=C(CCCCCCC(=O)Nc1ccc(N(CCCl)CCCl)cc1)NO
inactive: MOLT-4 leukemia 19.5% | SR leukemia 12.2% | RPMI-8226 leukemia 49.1% | OVCAR-8 ovarian 19.3% | OVCAR-5 ovarian 53.7% | OVCAR-4 ovarian 44.9% | SK-OV-3 ovarian 26.3% | IGROV1 ovarian 59.2% | OVCAR-3 ovarian 41.7% | HS 578T breast 71.7%

COc1cc(NCCCN=C(N)N)c2ncccc2c1
inactive: MOLT-4 leukemia 94.1% | SR leukemia 102% | RPMI-8226 leukemia 85.4% | OVCAR-8 ovarian 81.2% | OVCAR-5 ovarian 86.2% | SK-OV-3 ovarian 93.4% | IGROV1 ovarian 36% | HS 578T breast 88.8%
active: OVCAR-4 ovarian -95.8% | OVCAR-3 ovarian 7.99%

CC(=O)OC1C(OC/C2=C/C3[C@@H](C(C)C)CC=C(C)[C@@H]3CC(OC(=O)/C=C/c3cn(C)cn3)[C@]3(C)C=C[C@@]2(O)O3)OCC(O)C1O (stereo not given in full)
active: RPMI-8226 leukemia 4.84%
inactive: MOLT-4 leukemia 35.8% | SR leukemia 24.8% | OVCAR-8 ovarian 32.7% | OVCAR-5 ovarian 49.4% | OVCAR-4 ovarian 43% | SK-OV-3 ovarian 11.9% | IGROV1 ovarian 33.6% | OVCAR-3 ovarian 15.3% | HS 578T breast 21.8%
